FBW7 act: activators of human E3 ligase FBW7 | normalized activity (activation), % at 26.1 µM | AlphaScreen FBW7–phospho-cyclin E peptide binding, activator screen | actives 0.13% (n = 650,000); in the data active means normalized activity above about 1.9%;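 further: purified mutant Fbw7 with reduced substrate affinity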
Target sequence (Q969H0 whole entry, looked up): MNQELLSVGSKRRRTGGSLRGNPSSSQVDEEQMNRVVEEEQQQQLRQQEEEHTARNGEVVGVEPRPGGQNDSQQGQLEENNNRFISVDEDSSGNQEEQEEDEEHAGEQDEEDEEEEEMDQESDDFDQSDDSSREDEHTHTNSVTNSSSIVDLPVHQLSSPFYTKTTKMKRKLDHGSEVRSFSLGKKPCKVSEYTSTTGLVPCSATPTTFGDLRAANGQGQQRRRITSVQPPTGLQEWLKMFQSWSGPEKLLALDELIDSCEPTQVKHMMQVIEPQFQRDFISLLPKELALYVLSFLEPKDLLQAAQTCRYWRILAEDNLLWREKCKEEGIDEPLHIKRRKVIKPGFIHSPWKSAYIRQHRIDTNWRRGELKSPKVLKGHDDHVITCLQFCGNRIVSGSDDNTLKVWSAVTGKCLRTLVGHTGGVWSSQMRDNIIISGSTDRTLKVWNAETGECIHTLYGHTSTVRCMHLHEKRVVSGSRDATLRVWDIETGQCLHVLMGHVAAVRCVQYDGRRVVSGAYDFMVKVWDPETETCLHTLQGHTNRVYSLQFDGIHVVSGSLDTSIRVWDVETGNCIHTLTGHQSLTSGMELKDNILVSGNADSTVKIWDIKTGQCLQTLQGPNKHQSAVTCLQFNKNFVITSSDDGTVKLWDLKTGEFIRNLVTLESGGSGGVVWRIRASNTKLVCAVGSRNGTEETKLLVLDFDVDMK
GPR151 ag: activators of human GPR151; actives 1% (n = 650,000); Q8TDV0; activation, % at 11.2 µM; PathHunter beta-arrestin GPR151 cells, luminescence; in the data active means activation above about 4.9%;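 further: 0% = median of compound wells and 100% = cells with positive control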
TEAD-YAP inh: TEAD-YAP interaction inhibition; HEK-TIYL cells, TEAD-Gal4/YAP UAS-luciferase luminescence; inhibition, % at 9.12 µM; actives 1.4% (n = 640,000); AID 1259422; in the data active means inhibition above about 32%;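 further: 0% = median of test compound wells and 100% = reference inhibitor wells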
MITF primary: blocks human microphthalmia-associated transcription factor; O75030; AlphaScreen MITF homodimerization, bead proximity signal; inhibition, % at 2.6 µM; actives 0.91% (n = 650,000); in the data active means inhibition above about 50%;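 further: 0% = vehicle wells with protein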
GPR151 conf act: human GPR151 activation, confirmation screen. shares compounds with GPR151 ag. GPR151 PathHunter beta-arrestin cells, luminescence, 90 min; % of EA-reagent control over plate median. activation, % at 11.2 µM. 6,700 tested, under 10 active. AID 1508609;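 active means mean percent activation across replicates above the confirmation screen cutoff of 4.91%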
GPR119 counter: activates human GPR119 in a GPR151 counter-screen; shares compounds with GPR151 ag; GPR119 PathHunter beta-arrestin cells, luminescence, 90 min; 0 = compound-well median, 100 = enzyme-acceptor control; activation, % at 11.2 µM; actives 0.3% (n = 6,700); AID 1508611;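 active means mean percent activation in the counterscreen above 29.09%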;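 further: counterscreen on off-target GPR119 to flag nonselective hits from the GPR151 activator screen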
The depositor's hits bear a star; ! = not active in a repeat. Sampled rows, rich in hits. Any-hit rate of the full collection: about 3.4%.

What do the screens show for `COc1ccc(N2CCN(CC(O)COC(C)(C)C)CC2)cc1` (stereo unspecified)?
FBW7 act: 0; GPR151 ag: 0; TEAD-YAP inh: -6; MITF primary: 46

How did COc1ccc(C2C(C(=O)Nc3cc(C)c(Cl)cc3OC)c3ccccc3C(=O)N2C)cc1 (stereo unspecified) do in these assays?
FBW7 act: 0; GPR151 ag: -2; TEAD-YAP inh: -10; MITF primary: 7

What do the screens show for `Cc1c(C(=O)OC(C)C)sc(NC(=O)c2ccccc2F)c1C#N`?
FBW7 act: 0; GPR151 ag: 5.8*; TEAD-YAP inh: -3; MITF primary: -1; GPR151 conf act: 0; GPR119 counter: 0

Results for CCOC(=O)c1sc2nc(N)c(C#N)c(-c3ccc(Cl)cc3)c2c1N ?
FBW7 act: 0; GPR151 ag: 6.6*; TEAD-YAP inh: 2; MITF primary: -2; GPR151 conf act: 0; GPR119 counter: -12

How did C=CCn1c(SC(C)C)nc2c1c(=O)n(C)c(=O)n2C do in these assays?
FBW7 act: 0; GPR151 ag: 8.6*; TEAD-YAP inh: -1; MITF primary: 3; GPR151 conf act: 0; GPR119 counter: 3

What do the screens show for `O=C1ON=C(c2ccccc2)/C1=C/C=C/c1ccco1`?
FBW7 act: 0; GPR151 ag: -1; TEAD-YAP inh: -8; MITF primary: 38

How did CCC(C)CC(=O)N1CCC(C2(CCC(C)C)NC(=O)N(CCN(C)C)C2=O)CC1 (stereo unspecified) do in these assays?
FBW7 act: 0; GPR151 ag: 7.5*; TEAD-YAP inh: 8; MITF primary: 7; GPR151 conf act: 0; GPR119 counter: -4

What do the screens show for `Cc1cnc(Nc2ccccc2)nc1NCCOc1ccccc1`?
FBW7 act: 0; GPR151 ag: 6.0*; TEAD-YAP inh: 7; MITF primary: -6; GPR151 conf act: 1; GPR119 counter: 1

What do the screens show for `NC(=O)c1cccc(N)c1`?
FBW7 act: 0; GPR151 ag: 6.2*!; TEAD-YAP inh: -9; MITF primary: -7; GPR151 conf act: 0; GPR119 counter: 1

How did CCOC(=O)c1ccc(Nc2c(C(=O)OCC)cnc3c(C)cc(C)cc23)cc1 do in these assays?
FBW7 act: 0; GPR151 ag: 2; TEAD-YAP inh: 5; MITF primary: 0

What do the screens show for `Cc1ccc(-c2nc(N3CCN(C)CC3)c3ccccc3n2)cc1`?
FBW7 act: 0; GPR151 ag: -1; TEAD-YAP inh: -6; MITF primary: 12

How did Cc1cccc(NCC(=O)N/N=C/c2ccccc2O)c1 do in these assays?
FBW7 act: 0; GPR151 ag: 7.2*; TEAD-YAP inh: 1; MITF primary: 10; GPR151 conf act: 2; GPR119 counter: 4

How did CN1CCN(CCOCCOc2ccccc2Br)CC1 do in these assays?
FBW7 act: 0; GPR151 ag: -1; TEAD-YAP inh: -1; MITF primary: 30

What do the screens show for `O=C(COC(=O)c1cc([N+](=O)[O-])ccc1NCCO)Nc1ccc(F)cc1`?
FBW7 act: 0; GPR151 ag: 1; TEAD-YAP inh: 11; MITF primary: -38

How did COc1cc(Nc2nc(NCCN3CCOCC3)nc3c2ncn3-c2ccsc2)cc(OC)c1OC do in these assays?
FBW7 act: 0; GPR151 ag: -1; TEAD-YAP inh: 6; MITF primary: 2

How did C/C(CC(=O)Nc1cc(C)ccn1)=N\NC(=O)c1ccccc1Cl do in these assays?
FBW7 act: -1; GPR151 ag: 0; TEAD-YAP inh: -12; MITF primary: -3

Results for Oc1ccc(CCNc2ccnc(N3CCN(c4ccccn4)CC3)n2)cc1 ?
FBW7 act: 0; GPR151 ag: 6.2*; TEAD-YAP inh: 6; MITF primary: -7; GPR151 conf act: 0; GPR119 counter: -2

Results for CSCCNCc1c(C(=O)N2CCCCC2)nc2c(C)cccn12 ?
FBW7 act: 0; GPR151 ag: 9.0*; TEAD-YAP inh: -1; MITF primary: 5; GPR151 conf act: 0; GPR119 counter: 3

How did COc1cccc2cc(-c3nnc(-c4cccs4)o3)c(=O)oc12 do in these assays?
FBW7 act: 0; GPR151 ag: 0; TEAD-YAP inh: -14; MITF primary: 11

What do the screens show for `CCC(=O)Nc1ccc(NC(=O)CSc2nc3c(c(=O)n(C)c(=O)n3C)n2C)cc1`?
FBW7 act: 0; GPR151 ag: 15*; TEAD-YAP inh: 14; MITF primary: 15; GPR151 conf act: 2; GPR119 counter: 10

What do the screens show for `C=CCOc1ccc(/C(O)=C2/C(=O)C(=O)N(CCN(CC)CC)C2c2ccc(C)cc2)c(C)c1` (stereo unspecified)?
FBW7 act: 0; GPR151 ag: 7.1*; TEAD-YAP inh: 5; MITF primary: -7; GPR151 conf act: 0; GPR119 counter: -3

Results for CC1=C(C)/C(=N/OC(=O)c2ccc(C)cc2)C=CC1=O ?
FBW7 act: 0; GPR151 ag: 7.0*; TEAD-YAP inh: -2; MITF primary: 2; GPR151 conf act: 0; GPR119 counter: 12

What do the screens show for `CCC(C)N1C(=O)CN(C2CCC(C)CC2)C(=O)C1c1ccc(C)cc1` (stereo unspecified)?
FBW7 act: 0; GPR151 ag: 1; TEAD-YAP inh: -12; MITF primary: -10

What do the screens show for `CSc1nc2[nH]c(=O)cc(O)c2s1`?
FBW7 act: 0; GPR151 ag: 5.5*; TEAD-YAP inh: -1; MITF primary: 5; GPR151 conf act: 0; GPR119 counter: -2

What do the screens show for `CC(=O)Nc1ccc(Nc2nc(Nc3nc4ccccc4n3C)nc3nc[nH]c23)cc1`?
FBW7 act: 0; GPR151 ag: -1; TEAD-YAP inh: -1; MITF primary: 8

What do the screens show for `O=C(NNC(=S)NC(=O)c1cccs1)c1ccncc1`?
FBW7 act: 0; GPR151 ag: -1; TEAD-YAP inh: 4; MITF primary: 6

What do the screens show for `O=C(CN1C(=O)c2ccccc2C1=O)NCC1COc2ccccc2O1` (stereo unspecified)?
FBW7 act: 0; GPR151 ag: -2; TEAD-YAP inh: -1; MITF primary: 1

How did COc1ccccc1-c1cnc2ccc(NC3CCC(O)CC3)nn12 (stereo unspecified) do in these assays?
FBW7 act: 0; GPR151 ag: 0; TEAD-YAP inh: -13; MITF primary: 11

Results for CCOc1ccc(NC(=O)CN(c2ccc(C)c(C)c2)S(C)(=O)=O)cc1 ?
FBW7 act: 0; GPR151 ag: 2; TEAD-YAP inh: 2; MITF primary: 15

How did CC(COc1ccc2ccccc2c1)Nc1cc(Cl)ncn1 (stereo unspecified) do in these assays?
FBW7 act: 0; GPR151 ag: -1; TEAD-YAP inh: 2; MITF primary: 17

Source: PubChem (The Scripps Research Institute Molecular Screening Center)
